Calls of active or inactive are those of the source. Unless noted, how the calls were made is not given here.

Experiment [1] has as its system Wnt5a (protein binding on small-molecule microarray). Briefly: Wnt5a binders on small-molecule microarray, primary screen, biophysical, 635/667 nm fluorescence (AID 1142).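 Further: fluorescence read at 667 nm with signal to noise per printed feature.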 The note with it: 635 nm fluorescence, higher = more signal.
The nature of experiment [2]: cell viability in Huh7 cells, primary screen, cytotoxicity control for HCV replication inhibitor project, CellTiter-Glo luminescence, basal, 48 h (AID 1143).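 Further: Huh7 hepatoma cells carrying a hepatitis C replication reporter with no stimulus; test concentration not given here.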 Particulars: Huh7 HCV replicon, higher = more signal, called active from +8 up or from −8 down.
A short description of experiment [3]: P. aeruginosa biofilm formation inhibitors, primary screen, PAO1 strain, BacTiter-Glo luminescence, LB-PBS (AID 1144). The note with it: 12 h, higher = more signal.
Experiment [4] is described as follows: CREB reporter modulators without forskolin, primary screen, cell-based, PC12, CRE-LacZ reporter, unstimulated (AID 1145). The note with it: no forskolin, luminescence, 4.5 h, higher = more signal, called active from +8 up or from −8 down.
Experiment [5] is described as follows: CREB reporter modulators under forskolin, primary screen, cell-based, PC12, CRE-LacZ reporter, forskolin-stimulated (AID 1146).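 Further: PC12 cells with 6xCRE LacZ reporter stimulated by forskolin 10 µM; beta-galactosidase reporter signal reflecting CREB driven transcription.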 Particulars: luminescence, 4.5 h, higher = more signal, called active from +8 up or from −8 down.
Experiment [6] concerns the target Streptavidin (Streptomyces avidinii) (UniProt P22629). Description: streptavidin binders on small-molecule microarray, primary screen, artefact control for SMM compound annotation, biophysical, 635/667 nm fluorescence (AID 1147).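 Further: signal reflects streptavidin binding to arrayed compounds as a control protein.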 The note with it: streptavidin binding, higher = more signal.
Experiment [7] can be described thus: small-molecule binders of probe aInhba, primary screen, biochemical, small-molecule microarray, 635/667 nm fluorescence (AID 1148).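 Further: score merges 667nm spot fluorescence with signal-to-noise for antibody binding to printed compounds.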 The note with it: higher = more signal.
The target in experiment [8] is Torsin-1A (Homo sapiens) (UniProt O14656). Description: torsin A binders from cell lysate, primary screen, small-molecule microarray, wild-type, 635/667 nm (AID 1149). Particulars: COS7 hTOR1A-WT lysate, 635 nm fluorescence, higher = more signal.
Experiment [9] shares this target. Description: small-molecule binders of mutant TOR1A in lysate, primary screen, cell lysate, small-molecule microarray, COS7 lysate, 635/667 nm fluorescence (AID 1150).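 Further: score pools 667 nm emission and signal to noise measuring lysate protein binding.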 Particulars: COS7 hTOR1A mutant lysate, 635 nm fluorescence, higher = more signal.
Experiment [10] deals with Sonic hedgehog protein (Shh). Briefly: small-molecule binders of Shh protein, primary screen, biochemical, small-molecule microarray, 635/667 nm fluorescence (AID 1151).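 Further: Shh protein binding to compounds spotted on small-molecule microarray slides; score combines spot fluorescence intensity with signal-to-noise across triplicate slides.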 Particulars: small-molecule microarray binding, 635 nm fluorescence; higher = more signal.
A short description of experiment [11]: E. coli DRC41 culture turbidity changes, primary screen, E. coli filamentation inducer project, strain DRC41, OD650, 48 h (AID 1152).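 Further: E. coli MC1000 strain DRC41 lacking acrAB efflux pump and sulA.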 The note with it: E. coli DRC41 (acrAB sulA), higher = more signal, called active from +8 up or from −8 down.
Experiment [12] is described as follows: small-molecule binders of probe aLefty1, primary screen, biochemical, small-molecule microarray, 635/667 nm fluorescence (AID 1153).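 Further: score merges spot fluorescence with signal-to-noise ratio from the scanned slide images.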 Particulars: higher = more signal.
A short description of experiment [13]: PSAC antagonists in infected red cells, primary screen, cell-based, P. falciparum Indochina, OD700, 1 h (AID 1154). Particulars: P. falciparum Indochina infected RBC osmotic lysis, higher = more signal, called active from +8 up or from −8 down.
Experiment [14] in a line: PSAC antagonists in infected red cells, primary screen, cell-based, P. falciparum Indochina, OD700, 2 h (AID 1155).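 Further: lysis reports solute entry through the parasite surface anion channel PSAC; channel blockers reduce lysis of infected cells.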 Particulars: P. falciparum Indochina infected erythrocytes, osmotic lysis OD700; higher = more signal, called active from +8 up or from −8 down.
Experiment [15] is described as follows: osmotic lysis modulators in infected erythrocytes, primary screen, PSAC antagonist project, cell-based, P. falciparum Indochina, OD700, 3 h (AID 1156). Particulars: higher = more signal, called active from +8 up or from −8 down.
The nature of experiment [16]: PSAC antagonists in infected red cells, primary screen, cell-based, P. falciparum Indochina, OD700, 18 h (AID 1157). Particulars: P. falciparum Indochina infected erythrocytes, osmotic lysis OD700, 18 h; higher = more signal, called active from +8 up or from −8 down.
A short description of experiment [17]: modulators of S6 phosphorylation in cells, primary screen, cell-based, A549, cytoblot, luminescence, serum-stimulated (AID 1158).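 Further: serum-stimulated A549 lung adenocarcinoma cells; signal is phosphorylated S6 detected by cytoblot immunostaining with HRP secondary.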 Particulars: A549 phospho-S6 cytoblot, 5 h, higher = more signal.
Experiment [18] addresses NADPH oxidase 2 (Homo sapiens) (UniProt P04839). Description: NOX2-dependent H2O2 signal modulators, primary screen, NOX inhibitor project, cell-based, HEK293-NOX2, PMA-stimulated, Amplex Red fluorescence (AID 1159). Further: test concentration not given here. The note with it: 45 min, higher = more signal, called active from +8 up or from −8 down.
Experiment [19] has as its target NADPH oxidase 4 (Homo sapiens) (UniProt Q9NPH5). Description: NOX4-dependent H2O2 signal modulators, primary screen, NOX inhibitor project, cell-based, HEK293-NOX4, tetracycline-induced, Amplex Red fluorescence (AID 1160). The note with it: 45 min, higher = more signal, called active from +8 up or from −8 down.
For experiment [20], the target named is NADPH oxidase 5 (Homo sapiens) (UniProt Q96PH1). Description: NOX5-dependent H2O2 signal modulators, primary screen, NOX inhibitor project, cell-based, HEK293-NOX5, Amplex Red fluorescence (AID 1161). The note with it: HEK293-NOX5, ionomycin, 45 min, higher = more signal.
NADPH oxidase 5 (Homo sapiens), sequence (Q96PH1 whole entry, looked up): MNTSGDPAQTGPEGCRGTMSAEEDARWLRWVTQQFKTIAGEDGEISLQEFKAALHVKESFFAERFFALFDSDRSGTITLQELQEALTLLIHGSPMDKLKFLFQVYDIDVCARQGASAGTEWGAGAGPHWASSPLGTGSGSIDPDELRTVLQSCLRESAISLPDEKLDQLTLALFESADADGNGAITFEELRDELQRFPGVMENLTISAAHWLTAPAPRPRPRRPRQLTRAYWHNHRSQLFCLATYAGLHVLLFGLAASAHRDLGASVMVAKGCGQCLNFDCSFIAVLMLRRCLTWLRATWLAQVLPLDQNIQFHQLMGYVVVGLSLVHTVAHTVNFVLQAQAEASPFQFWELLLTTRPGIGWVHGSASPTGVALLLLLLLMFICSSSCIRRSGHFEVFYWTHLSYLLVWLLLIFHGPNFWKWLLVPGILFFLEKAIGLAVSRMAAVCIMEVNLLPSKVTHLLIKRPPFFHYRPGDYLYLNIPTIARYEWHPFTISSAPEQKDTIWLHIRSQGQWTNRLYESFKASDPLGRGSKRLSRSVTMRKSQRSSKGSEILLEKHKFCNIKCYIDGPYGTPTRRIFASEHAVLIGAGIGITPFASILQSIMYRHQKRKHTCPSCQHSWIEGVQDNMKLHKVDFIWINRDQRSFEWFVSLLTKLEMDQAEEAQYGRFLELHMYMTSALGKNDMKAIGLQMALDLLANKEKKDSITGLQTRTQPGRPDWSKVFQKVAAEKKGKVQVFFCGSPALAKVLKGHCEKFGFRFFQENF

NADPH oxidase 4 (Homo sapiens), sequence (Q9NPH5 whole entry, looked up): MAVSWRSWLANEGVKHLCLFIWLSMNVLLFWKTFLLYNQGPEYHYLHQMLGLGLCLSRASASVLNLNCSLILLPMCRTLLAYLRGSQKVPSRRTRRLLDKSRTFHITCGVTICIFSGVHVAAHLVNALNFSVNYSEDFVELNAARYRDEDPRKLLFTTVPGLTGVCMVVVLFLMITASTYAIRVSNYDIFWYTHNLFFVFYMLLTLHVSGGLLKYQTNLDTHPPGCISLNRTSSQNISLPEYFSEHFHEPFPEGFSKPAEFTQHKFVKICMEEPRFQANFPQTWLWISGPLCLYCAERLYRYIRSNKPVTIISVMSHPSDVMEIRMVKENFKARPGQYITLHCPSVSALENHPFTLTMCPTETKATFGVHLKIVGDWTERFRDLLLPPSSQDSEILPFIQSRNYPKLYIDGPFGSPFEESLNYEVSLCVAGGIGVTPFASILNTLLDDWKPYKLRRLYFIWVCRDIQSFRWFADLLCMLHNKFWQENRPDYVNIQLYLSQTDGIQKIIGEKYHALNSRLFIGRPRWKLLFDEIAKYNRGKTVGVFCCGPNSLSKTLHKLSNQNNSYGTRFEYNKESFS
NADPH oxidase 2 (Homo sapiens), sequence (P04839 whole entry, looked up): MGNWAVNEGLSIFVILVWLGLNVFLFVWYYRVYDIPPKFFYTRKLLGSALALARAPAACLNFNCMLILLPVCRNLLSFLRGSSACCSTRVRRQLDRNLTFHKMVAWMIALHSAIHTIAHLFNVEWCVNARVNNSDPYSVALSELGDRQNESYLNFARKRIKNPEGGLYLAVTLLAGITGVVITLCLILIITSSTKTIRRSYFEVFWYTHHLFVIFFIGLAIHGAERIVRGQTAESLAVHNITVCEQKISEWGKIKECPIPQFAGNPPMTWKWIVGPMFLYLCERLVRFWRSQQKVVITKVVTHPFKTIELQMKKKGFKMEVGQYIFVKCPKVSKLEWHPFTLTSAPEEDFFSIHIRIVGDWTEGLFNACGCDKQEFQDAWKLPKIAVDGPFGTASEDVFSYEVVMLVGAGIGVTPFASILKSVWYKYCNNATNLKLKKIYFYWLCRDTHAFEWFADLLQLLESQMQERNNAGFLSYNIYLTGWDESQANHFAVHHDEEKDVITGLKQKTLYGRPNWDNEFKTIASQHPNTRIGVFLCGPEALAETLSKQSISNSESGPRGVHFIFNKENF
Streptavidin (Streptomyces avidinii), sequence (P22629 whole entry, looked up): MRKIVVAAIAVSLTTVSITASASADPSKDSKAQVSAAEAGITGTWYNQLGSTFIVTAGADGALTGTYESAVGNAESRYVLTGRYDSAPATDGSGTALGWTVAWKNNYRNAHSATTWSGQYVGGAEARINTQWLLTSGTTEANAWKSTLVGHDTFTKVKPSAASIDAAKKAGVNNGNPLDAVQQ
Torsin-1A (Homo sapiens), sequence (O14656 whole entry, looked up): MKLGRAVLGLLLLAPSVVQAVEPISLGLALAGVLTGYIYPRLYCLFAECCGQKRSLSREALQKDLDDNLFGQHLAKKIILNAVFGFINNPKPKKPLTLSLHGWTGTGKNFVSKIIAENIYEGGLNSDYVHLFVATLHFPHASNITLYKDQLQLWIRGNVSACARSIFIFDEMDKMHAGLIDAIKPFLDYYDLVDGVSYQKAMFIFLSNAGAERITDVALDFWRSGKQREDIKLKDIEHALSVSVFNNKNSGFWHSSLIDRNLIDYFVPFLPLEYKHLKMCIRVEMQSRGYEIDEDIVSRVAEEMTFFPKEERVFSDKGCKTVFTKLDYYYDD

`CC(C)N1C(=O)c2ccccc2[C@@H](C(=O)NC2CC2)[C@@H]1c1ccc(CO)cc1`: the composite z-score was 0.302 in experiment [1]; 0.381 in experiment [6]; -0.0059 in experiment [7]; 0.775 with Torsin-1A (Homo sapiens) [8]; 0.852 in the experiment with Torsin-1A (Homo sapiens) [9]; 0.531 in experiment [10]. The molecule further yielded a composite z-score in experiment [12] of 0.007. Also, the z-score is -0.264 (inactive) in experiment [2]; -0.226 (inactive) in experiment [3]; 0.001 (inactive) in experiment [4]; -0.3 (inactive) in experiment [5]; 0.258 (inactive) in [11]; 2.06 (inactive) in experiment [13]. The z-score in [14] was -0.0507 (inactive); in [15] it was -0.0836 (inactive); in experiment [16], -0.307 (inactive); in experiment [17], 0.167; in experiment [18] it was 0.393 (inactive); in experiment [19], 0.708 (inactive). Further, in [20], the z-score came out at 0.442.
Take `CCCCC=C[C@@H](NC(=O)c1ccc(-c2ccccc2)cc1)c1ccccc1`: the composite z-score in experiment [1] is -0.0312; in [6] it was 1.18; in [7], 0.319; with Torsin-1A (Homo sapiens) [8], 0.58; in the experiment with Torsin-1A (Homo sapiens) [9] it was 0.871; in experiment [10] it was -0.181. In addition, the composite z-score in [12] amounted to 0.258. The z-score in [2] was -1.76 (inactive); in experiment [3], -0.00961 (inactive); in experiment [4] it was 0.197 (inactive); in experiment [5] it was -0.013 (inactive); in experiment [11], -1.63 (inactive); in experiment [13], 2.54 (inactive). The z-score was 0.631 (inactive) in experiment [14]; -0.309 (inactive) in experiment [15]; 0.862 (inactive) in experiment [16]; 0.0893 in experiment [17]; -0.473 (inactive) in [18]; -1.12 (inactive) in experiment [19]. The molecule further came in with a z-score in experiment [20] of 1.46.
For `COC(=O)CCCCCCC(=O)Nc1ccc(NC(=O)CCCC[P+](c2ccccc2)(c2ccccc2)c2ccccc2)cc1`, the composite z-score in experiment [1] is 0.38; in experiment [6], 0.352; in experiment [7], -0.0645; in the experiment with Torsin-1A (Homo sapiens) [8], 0.463; with Torsin-1A (Homo sapiens) [9] it was 0.28; in experiment [10], 1.89. Also, in [12], the composite z-score was -0.0601. Also, the z-score is -0.238 (inactive) in experiment [2]; -0.873 (inactive) in [3]; 0.575 (inactive) in experiment [4]; -1.85 (inactive) in [5]; -12.4 (active) in experiment [11]; 25.6 (active) in experiment [13]. Also, the z-score was 9.83 (active) in [14]; 1.95 (inactive) in experiment [15]; 1.43 (inactive) in experiment [16]; 0.274 in experiment [17]; -0.765 (inactive) in experiment [18]; 0.429 (inactive) in [19]. For the same molecule, in experiment [20], the z-score was determined as 0.0901.
As for `Cc1ccccc1C(O)C1C=CC2C(=O)N(C)C(=O)C2N1N(c1ccccc1)c1ccccc1` (stereo not given), the composite z-score in [1] is 0.613; in experiment [6], 0.115; in experiment [7] it was 1.15; with Torsin-1A (Homo sapiens) [8] it was -0.0241; in the experiment with Torsin-1A (Homo sapiens) [9] it was 0.0289; in [10], 0.188. In experiment [12], this molecule came in with a composite z-score of 0.998. For the same molecule, the z-score in [2] was -0.0897 (inactive); in experiment [3], -0.588 (inactive); in experiment [4], -0.136 (inactive); in experiment [5] it was -0.0376 (inactive); in experiment [11], -0.402 (inactive); in [13], 3.21 (inactive). In addition, the z-score in [14] was 1.71 (inactive); in experiment [15], 0.625 (inactive); in [16], 1.25 (inactive); in experiment [17], -0.877; in experiment [18], 0.888 (inactive); in [19], 0.0569 (inactive). The z-score in experiment [20] is -0.125.
In the case of `CCCNC(=O)[C@@H]1c2ccccc2C(=O)N(C(C)C)[C@H]1c1ccc(CO)cc1`, the composite z-score in experiment [1] is -0.122; in [6], -0.0547; in experiment [7] it was 0.0658; in the experiment with Torsin-1A (Homo sapiens) [8], -0.215; with Torsin-1A (Homo sapiens) [9] it was 0.0984; in [10], -0.121. In experiment [12], this molecule displayed a composite z-score of 0.202. For the same molecule, the z-score is -0.0095 (inactive) in [2]; -0.521 (inactive) in experiment [3]; -0.412 (inactive) in [4]; 0.211 (inactive) in experiment [5]; 0.737 (inactive) in experiment [11]; 1.67 (inactive) in [13]. Also, the z-score is -0.1 (inactive) in [14]; 0.21 (inactive) in experiment [15]; -0.21 (inactive) in experiment [16]; -0.0878 in experiment [17]; 0.162 (inactive) in [18]; 0.514 (inactive) in [19]. This molecule also showed a z-score in experiment [20] of -0.0547.

Source of the values: PubChem BioAssay.
